Source: PubChem BioAssay (NCI)
About 79,000 compounds went through this panel and 15% of them were active in at least one assay; those are over-represented in the sample as a whole. Calls of active or inactive are those of the source. Rule as the data show it: active = growth inhibition above about 70%; inactive = the rest.

What was measured:
[1] = NCI Yeast Anticancer Drug Screen. Data for the rad52 strain (AID 147);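 also: 0% = growth of vehicle-treated control cultures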; conditions: S. cerevisiae rad52 mutant growth inhibition, stronger effect = higher value
Outline: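 Yeast strain carrying a DNA damage repair alteration was exposed to test compounds. Growth inhibition was measured relative to vehicle-treated controls.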

[2] = NCI Yeast Anticancer Drug Screen. Data for the wt1 strain (AID 149);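 also: 0% = growth of vehicle-treated wt1 cultures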; conditions: S. cerevisiae wt1 strain (SPY 50644) growth inhibition, stronger effect = higher value
Outline: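 Measured: growth of wt1 yeast under compound versus vehicle treatment, reported as inhibition.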

[3] = NCI Yeast Anticancer Drug Screen. Data for the rad50EPP+ strain (AID 151);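 also: 0% = growth of vehicle-treated control cultures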; conditions: S. cerevisiae rad50 mutant strain, stronger effect = higher value
Outline: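 Yeast strain carrying rad50 alteration (rad50EPP+) exposed to compounds; growth inhibition measured relative to vehicle-treated controls.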

[4] = NCI Yeast Anticancer Drug Screen. Data for the mgt1 strain (AID 153); conditions: S. cerevisiae mgt1 mutant growth inhibition, stronger effect = higher value
Outline: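 Yeast mgt1 strain (DNA repair/cell-cycle alteration panel) exposed to compounds; growth inhibition measured relative to vehicle-treated controls.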

[5] = NCI Yeast Anticancer Drug Screen. Data for the rad50 strain (AID 155);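 also: 0% = growth of vehicle-only cultures of the same strain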; conditions: S. cerevisiae rad50 strain growth inhibition, stronger effect = higher value
Outline: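 Growth of the mutant yeast was measured after compound exposure and referenced to vehicle-treated cultures.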

[6] = NCI Yeast Anticancer Drug Screen. Data for the mec2-1 strain (AID 157); conditions: S. cerevisiae mec2-1 strain, stronger effect = higher value
Outline: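 mec2-1 yeast strain, carrying an alteration in DNA damage repair or cell cycle control, was exposed to compounds; growth inhibition was measured relative to vehicle-treated controls.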

[7] = NCI Yeast Anticancer Drug Screen. Data for the rad14 strain (AID 159);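 also: 0% = growth of vehicle-treated control cultures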; conditions: S. cerevisiae rad14 strain growth inhibition, stronger effect = higher value
Outline: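 Here, inhibition of yeast growth was measured after compound exposure, using a strain with a genetic defect in DNA damage repair and vehicle-treated cultures as the reference.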

[8] = NCI Yeast Anticancer Drug Screen. Data for the sgs1 mgt1 strain (AID 161);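 also: 0% = growth of cultures given vehicle only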; conditions: S. cerevisiae sgs1 mgt1 strain, stronger effect = higher value
Outline: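 Growth of a repair-deficient yeast mutant was monitored after compound treatment and expressed as inhibition relative to vehicle-treated cultures.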

[9] = NCI Yeast Anticancer Drug Screen. Data for the CLN2oe strain (AID 163);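 also: 0% = growth of vehicle-only control cultures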; conditions: S. cerevisiae CLN2oe strain, stronger effect = higher value
Outline: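 Yeast cells carrying a defined cell-cycle control alteration were exposed to test compounds. Growth inhibition was scored against vehicle-treated control cultures.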

[10] = NCI Yeast Anticancer Drug Screen. Data for the cln2 rad14 strain (AID 165);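 also: 0% = growth equal to vehicle treated cultures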; conditions: S. cerevisiae cln2 rad14 strain, stronger effect = higher value
Outline: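 Yeast carrying cln2 and rad14 alterations (cell cycle control and DNA damage repair) were exposed to compounds. Growth inhibition was measured against vehicle-treated controls.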

[11] = NCI Yeast Anticancer Drug Screen. Data for the bub3 strain (AID 167); conditions: S. cerevisiae bub3 mutant strain, stronger effect = higher value
Outline: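 Whole-cell yeast assay. The mutant strain was incubated with compounds, and growth inhibition was determined by comparison with vehicle-treated cells.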

[12] = NCI Yeast Anticancer Drug Screen. Data for the wt2 strain (AID 169);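 also: 0% = growth of vehicle-treated yeast cultures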; conditions: S. cerevisiae wt2 strain growth inhibition, stronger effect = higher value
Outline: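 Yeast cells were exposed to test compounds, and growth inhibition was measured relative to vehicle-treated controls.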

[13] = NCI Yeast Anticancer Drug Screen. Data for the mlh1 strain (AID 171);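 also: 0% = growth of vehicle-treated control cultures of the same strain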; conditions: S. cerevisiae mlh1 strain growth inhibition, stronger effect = higher value
Outline: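 Yeast carrying a defined genetic alteration in DNA damage repair or cell cycle control were exposed to test compounds. Growth inhibition was measured relative to vehicle-treated controls.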

[14] = NCI Yeast Anticancer Drug Screen. Data for the sgs1 strain (AID 173);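 also: 0% = growth of vehicle-only control cultures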; conditions: S. cerevisiae sgs1 mutant, stronger effect = higher value
Outline: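 Yeast mutant strains carrying defined defects in DNA damage repair or cell cycle control were exposed to test compounds. Growth inhibition was scored against vehicle-treated controls.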

[15] = NCI Yeast Anticancer Drug Screen. Data for the mlh1 rad18 strain (AID 175); conditions: S. cerevisiae mlh1 rad18 strain growth inhibition, stronger effect = higher value
Outline: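 Growth inhibition of the yeast strain was measured after compound exposure and expressed relative to vehicle-treated controls. The strain carries defined defects in DNA damage repair.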

[16] = NCI Yeast Anticancer Drug Screen. Data for the rad18 strain (AID 177); conditions: S. cerevisiae rad18 mutant growth inhibition, stronger effect = higher value
Outline: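 Yeast carrying a defined DNA damage repair alteration were exposed to compounds. Growth inhibition was expressed relative to vehicle-treated controls.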

[17] = at 5.0 µM (retest, dose inferred, filed as 0.5)
[18] = at 50.0 µM (retest, dose inferred, filed as 5.0)

Measured: growth inhibition

CC1(C)C(O)OC(O)C1(C)C (stereo not drawn)
active: [16]; at 100.0 µM 77%
inactive: [1]; at 1.2 µM 0% | [1]; at 3.7 µM 0% | [1]; at 11.0 µM 2% | [1]; at 33.0 µM 7% | [1]; at 100.0 µM 30% | [2]; at 1.2 µM 0% | [2]; at 3.7 µM 0% | [2]; at 11.0 µM 4% | [2]; at 33.0 µM 2% | [2]; at 100.0 µM 8% | [3]; at 1.2 µM 0% | [3]; at 3.7 µM -1% | [3]; at 11.0 µM 2% | [3]; at 33.0 µM 1% | [3]; at 100.0 µM 12% | [4]; at 1.2 µM -1% | [4]; at 3.7 µM -1% | [4]; at 11.0 µM 2% | [4]; at 33.0 µM 16% | [4]; at 100.0 µM 10% | [5]; at 1.2 µM -1% | [5]; at 3.7 µM -2% | [5]; [17] 15% | [5]; at 11.0 µM 0% | [5]; at 33.0 µM 5% | [5]; [18] 8% | [5]; at 50.0 µM 69% | [5]; at 100.0 µM 25% | [6]; at 1.2 µM 0% | [6]; at 3.7 µM 2% | [6]; [17] 1% | [6]; at 11.0 µM 2% | [6]; at 33.0 µM 6% | [6]; [18] -10% | [6]; at 50.0 µM 29.4% | [6]; at 100.0 µM 23% | [7]; at 1.2 µM -2% | [7]; at 3.7 µM -2% | [7]; at 11.0 µM 0% | [7]; at 33.0 µM 3% | [7]; at 100.0 µM 22% | [8]; [17] -9% | [8]; [18] 14% | [8]; at 50.0 µM 58.5% | [9]; at 1.2 µM -10% | [9]; at 3.7 µM -3% | [9]; at 11.0 µM 0% | [9]; at 33.0 µM -5% | [9]; at 100.0 µM 3% | [10]; [17] 32% | [10]; [18] 7% | [10]; at 50.0 µM 24.4% | [11]; at 1.2 µM -7% | [11]; at 3.7 µM -7% | [11]; [17] -8% | [11]; at 11.0 µM -6% | [11]; at 33.0 µM -8% | [11]; [18] -13% | [11]; at 50.0 µM 37.4% | [11]; at 100.0 µM -6% | [12]; at 1.2 µM -1% | [12]; at 3.7 µM 1% | [12]; at 11.0 µM 5% | [12]; at 33.0 µM 5% | [12]; at 100.0 µM 10% | [13]; at 1.2 µM 0% | [13]; at 3.7 µM -1% | [13]; at 11.0 µM 4% | [13]; at 33.0 µM 6% | [13]; at 100.0 µM 18% | [14]; at 1.2 µM 1% | [14]; at 3.7 µM 5% | [14]; at 11.0 µM 11% | [14]; at 33.0 µM 25% | [14]; at 100.0 µM 63% | [15]; [17] 3% | [15]; [18] 56% | [15]; at 50.0 µM 60.8% | [16]; at 1.2 µM -1% | [16]; at 3.7 µM 2% | [16]; at 11.0 µM 13% | [16]; at 33.0 µM 31%
